{"source": "PubChem BioAssay (EPA / NIEHS)", "note": "The source made the active and inactive calls. How the source made its calls: active means hit-call score of the fitted dose curve at least 0.9, where 1 is the maximum; inactive means score below 0.9.", "data": [{"tested_on": "not listed separately", "experiment": "ATG_Sox_CIS: Attagene CIS-FACTORIAL HepG2 Assay for human SRY-box transcription factor (SOX) (AID 2282960)", "conditions": "HepG2 Attagene cis-factorial SOX reporter, mRNA; actives raise or lower the signal", "method_in_brief": "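HepG2, cis reporter units, 24 h exposure. Reporter mRNA: RT-PCR → FAM labelling → HpaI → CE fluorescence. Bidirectional fit vs DMSO.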", "values": [{"smiles": "c1ccc2occc2c1", "outcome": "inactive"}, {"smiles": "CN(C)CCCN1c2ccccc2Sc2ccc(Cl)cc21", "outcome": "inactive"}, {"smiles": "O=C1CCCCC1", "outcome": "inactive"}, {"smiles": "CC(C)OC(=O)C(C)(C)Oc1ccc(C(=O)c2ccc(Cl)cc2)cc1", "outcome": "inactive"}, {"smiles": "Cc1ccc(C(C)(C)C)c(O)c1", "AC50": "154 µM (active)"}, {"smiles": "Nc1nc(=S)c2[nH]cnc2[nH]1", "outcome": "inactive"}, {"smiles": "CO[C@@H]1COCC[C@@H]1N[C@@H]1CC[C@@](C(=O)N2CCc3ncc(C(F)(F)F)cc3C2)(C(C)C)C1", "outcome": "inactive"}, {"smiles": "CCCCCCCCCCCCCCCCO", "outcome": "inactive"}, {"smiles": "CC(=O)OC1CC(C)OC(C)O1", "note": "(configuration not stated)", "outcome": "inactive"}, {"smiles": "CC1(C)C(=O)NC(=O)N1CO", "outcome": "inactive"}, {"smiles": "Cn1cnc2c1c(=O)[nH]c(=O)n2C", "outcome": "inactive"}, {"smiles": "CC(C)(O)c1ccc(CNC(=O)c2cccnc2Oc2ccc(F)cc2)cc1", "outcome": "inactive"}, {"smiles": "CCCC(=O)O", "outcome": "inactive"}, {"smiles": "O=C(O)c1cccnc1", "outcome": "inactive"}, {"smiles": "COC(=O)CCC(=O)OC", "outcome": "inactive"}, {"smiles": "C#CC(O)C(CC)CCCC", "note": "(configuration not stated)", "outcome": "inactive"}, {"smiles": "NCCOCCOCCN", "outcome": "inactive"}, {"smiles": "NC=O", "outcome": "inactive"}, {"smiles": "O=C(O)c1[nH]n(-c2ccc(S(=O)(=O)O)cc2)c(=O)c1N=Nc1ccc(S(=O)(=O)O)cc1", "outcome": "inactive"}, {"smiles": "CCc1nc(N)nc(N)c1-c1ccc(Cl)cc1", "outcome": "inactive"}, {"smiles": "Nc1nc(Cl)nc2c1ncn2[C@H]1C[C@H](O)[C@@H](CO)O1", "outcome": "inactive"}, {"smiles": "CCCCCCCCCCCCCCOS(=O)(=O)O", "outcome": "inactive"}, {"smiles": "Cc1cn([C@H]2C=C[C@@H](CO)O2)c(=O)[nH]c1=O", "outcome": "inactive"}, {"smiles": "Cc1c(C)c2c(c(C)c1O)CCC(C)(COc1ccc(CC3SC(=O)NC3=O)cc1)O2", "note": "(configuration not stated)", "outcome": "inactive"}, {"smiles": "CC1=C(C)S(=O)(=O)CCS1(=O)=O", "outcome": "inactive"}, {"smiles": "O=C1O[C@H]([C@H](O)CO)C(O)=C1O", "outcome": "inactive"}, {"smiles": "CCc1cc(C2=C(C(=O)O)N(c3ccccc3C(F)(F)F)S(=O)(=O)c3ccccc32)cc2c1OCO2", "outcome": "inactive"}, {"smiles": "OCC(CO)n1cnc(-c2ccc(F)cc2)c1-c1ccnc(Oc2ccccc2)n1", "outcome": "inactive"}, {"smiles": "CC(C)COC(=O)CCCCC(=O)OCC(C)C", "outcome": "inactive"}]}, {"target": "Transcription factor Sp1 (Homo sapiens) (UniProt P08047)", "sequence (P08047 whole entry, looked up, the tested form may be a part)": "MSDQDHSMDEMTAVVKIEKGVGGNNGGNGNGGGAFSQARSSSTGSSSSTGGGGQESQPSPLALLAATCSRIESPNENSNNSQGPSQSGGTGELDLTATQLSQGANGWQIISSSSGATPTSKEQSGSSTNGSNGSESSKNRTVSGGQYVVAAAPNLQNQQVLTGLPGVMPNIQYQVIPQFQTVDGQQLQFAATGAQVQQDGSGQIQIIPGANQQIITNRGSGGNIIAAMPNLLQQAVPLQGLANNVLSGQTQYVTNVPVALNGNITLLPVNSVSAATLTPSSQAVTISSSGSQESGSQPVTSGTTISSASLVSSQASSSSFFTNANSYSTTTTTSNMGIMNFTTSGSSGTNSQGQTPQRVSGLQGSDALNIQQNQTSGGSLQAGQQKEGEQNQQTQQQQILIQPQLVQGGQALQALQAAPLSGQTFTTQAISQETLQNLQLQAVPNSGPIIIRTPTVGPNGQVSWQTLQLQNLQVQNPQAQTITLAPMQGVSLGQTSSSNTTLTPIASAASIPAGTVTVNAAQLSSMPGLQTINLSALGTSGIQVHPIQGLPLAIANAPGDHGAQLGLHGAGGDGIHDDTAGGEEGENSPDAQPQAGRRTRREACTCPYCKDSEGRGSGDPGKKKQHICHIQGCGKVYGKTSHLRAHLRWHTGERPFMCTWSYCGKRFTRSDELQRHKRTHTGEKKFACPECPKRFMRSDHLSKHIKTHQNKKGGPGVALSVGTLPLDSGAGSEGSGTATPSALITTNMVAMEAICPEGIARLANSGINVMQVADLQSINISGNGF", "experiment": "ATG_Sp1_CIS: Attagene CIS-FACTORIAL HepG2 Assay for human Specificity Protein 1 (Sp1) (AID 2282961)", "conditions": "HepG2 Sp1 cis-reporter transcription, actives raise or lower the signal", "method_in_brief": "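Liver-derived HepG2 cells, cis-element reporter library, 24 h treatment; RNA isolated, cDNA amplified with reporter-specific primers, FAM-labeled fragments sized on capillary analyzer. DMSO baseline, bidirectional curve fit.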", "values": [{"smiles": "c1ccc2occc2c1", "outcome": "inactive"}, {"smiles": "CN(C)CCCN1c2ccccc2Sc2ccc(Cl)cc21", "outcome": "inactive"}, {"smiles": "O=C1CCCCC1", "outcome": "inactive"}, {"smiles": "CC(C)OC(=O)C(C)(C)Oc1ccc(C(=O)c2ccc(Cl)cc2)cc1", "outcome": "inactive"}, {"smiles": "Cc1ccc(C(C)(C)C)c(O)c1", "AC50": "100 µM (active)"}, {"smiles": "Nc1nc(=S)c2[nH]cnc2[nH]1", "outcome": "inactive"}, {"smiles": "CO[C@@H]1COCC[C@@H]1N[C@@H]1CC[C@@](C(=O)N2CCc3ncc(C(F)(F)F)cc3C2)(C(C)C)C1", "outcome": "inactive"}, {"smiles": "CCCCCCCCCCCCCCCCO", "outcome": "inactive"}, {"smiles": "CC(=O)OC1CC(C)OC(C)O1", "note": "(configuration not stated)", "outcome": "inactive"}, {"smiles": "CC1(C)C(=O)NC(=O)N1CO", "outcome": "inactive"}, {"smiles": "Cn1cnc2c1c(=O)[nH]c(=O)n2C", "outcome": "inactive"}, {"smiles": "CC(C)(O)c1ccc(CNC(=O)c2cccnc2Oc2ccc(F)cc2)cc1", "outcome": "inactive"}, {"smiles": "CCCC(=O)O", "outcome": "inactive"}, {"smiles": "O=C(O)c1cccnc1", "outcome": "inactive"}, {"smiles": "COC(=O)CCC(=O)OC", "outcome": "inactive"}, {"smiles": "C#CC(O)C(CC)CCCC", "note": "(configuration not stated)", "AC50": "154 µM (active)"}, {"smiles": "NCCOCCOCCN", "outcome": "inactive"}, {"smiles": "NC=O", "outcome": "inactive"}, {"smiles": "O=C(O)c1[nH]n(-c2ccc(S(=O)(=O)O)cc2)c(=O)c1N=Nc1ccc(S(=O)(=O)O)cc1", "outcome": "inactive"}, {"smiles": "CCc1nc(N)nc(N)c1-c1ccc(Cl)cc1", "outcome": "inactive"}, {"smiles": "Nc1nc(Cl)nc2c1ncn2[C@H]1C[C@H](O)[C@@H](CO)O1", "outcome": "inactive"}, {"smiles": "CCCCCCCCCCCCCCOS(=O)(=O)O", "outcome": "inactive"}, {"smiles": "Cc1cn([C@H]2C=C[C@@H](CO)O2)c(=O)[nH]c1=O", "outcome": "inactive"}, {"smiles": "Cc1c(C)c2c(c(C)c1O)CCC(C)(COc1ccc(CC3SC(=O)NC3=O)cc1)O2", "note": "(configuration not stated)", "outcome": "inactive"}, {"smiles": "CC1=C(C)S(=O)(=O)CCS1(=O)=O", "outcome": "inactive"}, {"smiles": "O=C1O[C@H]([C@H](O)CO)C(O)=C1O", "outcome": "inactive"}, {"smiles": "CCc1cc(C2=C(C(=O)O)N(c3ccccc3C(F)(F)F)S(=O)(=O)c3ccccc32)cc2c1OCO2", "AC50": "59 µM (active)"}, {"smiles": "OCC(CO)n1cnc(-c2ccc(F)cc2)c1-c1ccnc(Oc2ccccc2)n1", "outcome": "inactive"}, {"smiles": "CC(C)COC(=O)CCCCC(=O)OCC(C)C", "outcome": "inactive"}]}, {"tested_on": "not listed separately", "experiment": "ATG_SREBP_CIS: Attagene CIS-FACTORIAL HepG2 Assay for human Sterol Regulatory Element Binding (SREBP) (AID 2282962)", "conditions": "HepG2 Attagene cis-factorial SREBP reporter, mRNA; actives raise or lower the signal", "method_in_brief": "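Twenty-four hours after chemical dosing of transfected HepG2 cultures, reporter RNA was converted to cDNA, amplified, end-labelled with 6-FAM and resolved by capillary electrophoresis. Responses were fitted relative to DMSO.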", "values": [{"smiles": "c1ccc2occc2c1", "outcome": "inactive"}, {"smiles": "CN(C)CCCN1c2ccccc2Sc2ccc(Cl)cc21", "AC50": "6.99 µM (active)"}, {"smiles": "O=C1CCCCC1", "outcome": "inactive"}, {"smiles": "CC(C)OC(=O)C(C)(C)Oc1ccc(C(=O)c2ccc(Cl)cc2)cc1", "outcome": "inactive"}, {"smiles": "Cc1ccc(C(C)(C)C)c(O)c1", "AC50": "161 µM (active)"}, {"smiles": "Nc1nc(=S)c2[nH]cnc2[nH]1", "outcome": "inactive"}, {"smiles": "CO[C@@H]1COCC[C@@H]1N[C@@H]1CC[C@@](C(=O)N2CCc3ncc(C(F)(F)F)cc3C2)(C(C)C)C1", "AC50": "77.7 µM (active)"}, {"smiles": "CCCCCCCCCCCCCCCCO", "outcome": "inactive"}, {"smiles": "CC(=O)OC1CC(C)OC(C)O1", "note": "(configuration not stated)", "outcome": "inactive"}, {"smiles": "CC1(C)C(=O)NC(=O)N1CO", "AC50": "150 µM (active)"}, {"smiles": "Cn1cnc2c1c(=O)[nH]c(=O)n2C", "outcome": "inactive"}, {"smiles": "CC(C)(O)c1ccc(CNC(=O)c2cccnc2Oc2ccc(F)cc2)cc1", "AC50": "44.6 µM (active)"}, {"smiles": "CCCC(=O)O", "outcome": "inactive"}, {"smiles": "O=C(O)c1cccnc1", "outcome": "inactive"}, {"smiles": "COC(=O)CCC(=O)OC", "outcome": "inactive"}, {"smiles": "C#CC(O)C(CC)CCCC", "note": "(configuration not stated)", "outcome": "inactive"}, {"smiles": "NCCOCCOCCN", "outcome": "inactive"}, {"smiles": "NC=O", "outcome": "inactive"}, {"smiles": "O=C(O)c1[nH]n(-c2ccc(S(=O)(=O)O)cc2)c(=O)c1N=Nc1ccc(S(=O)(=O)O)cc1", "outcome": "inactive"}, {"smiles": "CCc1nc(N)nc(N)c1-c1ccc(Cl)cc1", "outcome": "inactive"}, {"smiles": "Nc1nc(Cl)nc2c1ncn2[C@H]1C[C@H](O)[C@@H](CO)O1", "outcome": "inactive"}, {"smiles": "CCCCCCCCCCCCCCOS(=O)(=O)O", "outcome": "inactive"}, {"smiles": "Cc1cn([C@H]2C=C[C@@H](CO)O2)c(=O)[nH]c1=O", "outcome": "inactive"}, {"smiles": "Cc1c(C)c2c(c(C)c1O)CCC(C)(COc1ccc(CC3SC(=O)NC3=O)cc1)O2", "note": "(configuration not stated)", "AC50": "1.6 µM (active)"}, {"smiles": "CC1=C(C)S(=O)(=O)CCS1(=O)=O", "outcome": "inactive"}, {"smiles": "O=C1O[C@H]([C@H](O)CO)C(O)=C1O", "outcome": "inactive"}, {"smiles": "CCc1cc(C2=C(C(=O)O)N(c3ccccc3C(F)(F)F)S(=O)(=O)c3ccccc32)cc2c1OCO2", "AC50": "26.6 µM (active)"}, {"smiles": "OCC(CO)n1cnc(-c2ccc(F)cc2)c1-c1ccnc(Oc2ccccc2)n1", "outcome": "inactive"}, {"smiles": "CC(C)COC(=O)CCCCC(=O)OCC(C)C", "outcome": "inactive"}]}]}
